Experimental findings from PubChem BioAssay (EPA / NIEHS) are described below.

Where “and” joins values, the source holds several entries; their conditions need not be identical. Equal values may be shown once. Inconclusive results are not listed. Calls of active or inactive are those of the source. How the source made its calls: active means hit-call score of the fitted dose curve at least 0.9, where 1 is the maximum; inconclusive means response in the unintended direction; inactive means score below 0.9.

Experiment [1] concerns the target human Neurokinin, NK2 Receptor, TACR2 (gene 6865) (UniProt P21452). The experiment can be described thus: NVS_GPCR_hNK2: NovaScreen (NVS) G Protein-Coupled Receptor Assay for human Neurokinin, NK2 Receptor (AID 2283278).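 Further: actives reduce bound radioligand signal relative to DMSO baseline.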 The procedure, abridged: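 Cell-free radioligand binding using receptor protein extracted from CHO cells; readings taken 4 hours after chemical dosing by filter-based scintillation counting. Primary screen ran single concentration (25 uM) in duplicate; actives followed up in concentration series, loss-of-signal versus DMSO baseline.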

Experiment [2] has as its target human Purinergic Receptor P2Y, P2RY1 (gene 5028) (UniProt P47900). Put plainly: NVS_GPCR_hPY2: NovaScreen (NVS) G Protein-Coupled Receptor Assay for human Purinergic Receptor P2Y (AID 2283281). The gist of the method:
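Filtration scintillation readout of radioligand displacement on U937 extract, measured 1 h post-dosing. Single 25 uM duplicate screen, then singleton concentration series to 50 uM for chemicals passing threshold; DMSO as baseline.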

Experiment [3] has as its target human Thromboxane A2 Receptor (TXA2), TBXA2R (gene 6915) (UniProt P21731). Put plainly: NVS_GPCR_hTXA2: NovaScreen (NVS) G Protein-Coupled Receptor Assay for human Thromboxane A2 Receptor (TXA2) (AID 2283282).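 Further: actives reduce bound radioligand signal relative to DMSO baseline.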 The gist of the method: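 Cell-free radioligand binding with human platelet-derived receptor; 1 h after dosing, filter-based scintillation counting, loss of signal vs DMSO. Primary screen in duplicate at 25 uM.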

The target of experiment [4] is human Neuropeptide Receptor Y1 (NPY1), NPY1R (gene 4886) (UniProt P25929). The experiment can be described thus: NVS_GPCR_hNPY1: NovaScreen (NVS) G Protein-Coupled Receptor Assay for human Neuropeptide Receptor Y1 (NPY1) (AID 2283276). The procedure, abridged:
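Displacement of specific radioligand from NPY1 receptor of SK-N-MC origin, read by filtration and scintillation after 1 h. Compounds first tested at 25 uM in duplicate, then actives in concentration series; signal loss relative to DMSO.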

Experiment [5] addresses human Neurotensin Receptor (NTS), NTSR1 (gene 4923) (UniProt P30989). Put plainly: NVS_GPCR_hNTS: NovaScreen (NVS) G Protein-Coupled Receptor Assay for human Neurotensin Receptor (NTS) (AID 2283279). The gist of the method: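 Compounds competed with a radiolabelled ligand for binding to CHO-derived human neurotensin receptor; bound signal counted after filtration, 1 h. Screened first at a single concentration of 25 uM in duplicate, then concentration series to 50 uM maximum for actives.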

Experiment [6] addresses D(1A) dopamine receptor (Homo sapiens) (UniProt P21728). Put plainly: NVS_GPCR_hDRD1: NovaScreen (NVS) G Protein-Coupled Receptor Assay for human Dopamine Receptor D1 (DRD1) (AID 2283269). The procedure, abridged:
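Cell-free competition with radioligand, filter-trapped and scintillation-counted 1 h post-dose, using HEK293-derived human D1 preparation. Duplicate single-point testing at 25 uM first, then concentration series for actives; DMSO served as baseline, loss-of-signal scored.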

Experiment [7] has as its target Muscarinic acetylcholine receptor M5 (Homo sapiens) (UniProt P08912). The experiment can be described thus: NVS_GPCR_hM5: NovaScreen (NVS) G Protein-Coupled Receptor Assay for human Muscarinic, M5 Receptor (AID 2283275). The procedure, abridged: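 Chemicals passing a primary duplicate screen at 25 uM were run as singleton concentration series, maximum 50 uM. Displacement of a specific radioligand from CHO-extracted receptor was read by filter scintillation after 1 h, relative to DMSO.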

For experiment [8], the target named is Type-1 angiotensin II receptor (Homo sapiens) (UniProt P30556). Put plainly: NVS_GPCR_hAT1: NovaScreen (NVS) G Protein-Coupled Receptor Assay for human Angiotensin II receptor type 1 (AT1) (AID 2283263). The procedure, abridged: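 Hits from a 25 uM duplicate screen (threshold e.g. 30% inhibition) were run in concentration-response with 50 uM top concentration. Displacement of specific radioligand from KAN-TS membrane preparations measured after 3 h by filter scintillation, DMSO as baseline.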

Experiment [9] has as its target human Dopamine Receptor D4.4 (DRD4.4), DRD4 (gene 1815) (UniProt P21917). The experiment can be described thus: NVS_GPCR_hDRD4.4: NovaScreen (NVS) G Protein-Coupled Receptor Assay for human Dopamine Receptor D4.4 (DRD4.4) (AID 2283264). The procedure, abridged:
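Filter-binding assay with a tritiated or iodinated ligand, cell-free receptor prepared from CHO, 1 hour. Loss of bound radioactivity versus DMSO; single 25 uM duplicate screen, then concentration-response for actives.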

For experiment [10], the target named is human Endothelin Receptor Type A (ETA), EDNRA (gene 1909) (UniProt P25101). Put plainly: NVS_GPCR_hETA: NovaScreen (NVS) G Protein-Coupled Receptor Assay for human Endothelin Receptor Type A (ETA) (AID 2283265). The procedure, abridged: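 Binding of radioligand to membrane protein extracted from SH-SY5Y cells was read by filtration and scintillation after 3 h. Compounds were screened at 25 uM in duplicate, with hits followed up in singleton concentration series to 50 uM.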

Experiment [11] has as its target human Dopamine Receptor D2 (DRD2), DRD2 (gene 1813) (UniProt P14416). The experiment can be described thus: NVS_GPCR_hDRD2s: NovaScreen (NVS) G Protein-Coupled Receptor Assay for human Dopamine Receptor D2 (DRD2) (AID 2283266). The gist of the method:
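Test compound (25 uM, duplicate in the primary screen; concentration series at follow-up) competed with radioligand for human DRD2 in CHO-derived membrane protein. Filter-based scintillation counting was done 1.5 hours after dosing, with loss of signal analysed against DMSO.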

Experiment [12] concerns the target human Histamine 1 Receptor (H1), HRH1 (gene 3269) (UniProt P35367). Put plainly: NVS_GPCR_hH1: NovaScreen (NVS) G Protein-Coupled Receptor Assay for human Histamine 1 Receptor (H1) (AID 2283268). The procedure, abridged: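 Filter-based scintillation detection of radioligand binding to human H1, 1 h incubation; chemicals screened in duplicate at 25 uM, then concentration-response; signal loss relative to DMSO taken as activity.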

The target in experiment [13] is Muscarinic acetylcholine receptor M1 (Homo sapiens) (UniProt P11229). The experiment can be described thus: NVS_GPCR_hM1: NovaScreen (NVS) G Protein-Coupled Receptor Assay for human Muscarinic, M1 Receptor (AID 2283270). The gist of the method: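 Actives from a duplicate 25 uM single-point screen were retested in concentration series. Binding measured as displacement of a radioligand from CHO-derived receptor preparation, 1 h incubation, filtration and scintillation counting, analysed as signal loss against DMSO.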

Experiment [14] addresses human Leukotriene B4 Receptor 1 (LTB4-BLT1), LTB4R (gene 1241) (UniProt Q15722). The experiment can be described thus: NVS_GPCR_hLTB4_BLT1: NovaScreen (NVS) G Protein-Coupled Receptor Assay for human Leukotriene B4 Receptor 1 (LTB4-BLT1) (AID 2283271). The procedure, abridged: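 Cell-free human neutrophil receptor preparation, 1 h exposure, radioligand binding read by filter scintillation counting. Single 25 uM duplicate screen, then concentration series topping at 50 uM; binding loss scored against DMSO baseline.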

The target of experiment [15] is Muscarinic acetylcholine receptor M3 (Homo sapiens) (UniProt P20309). The experiment can be described thus: NVS_GPCR_hM3: NovaScreen (NVS) G Protein-Coupled Receptor Assay for human Muscarinic, M3 Receptor (AID 2283272). The gist of the method:
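Radioligand displacement binding on human M3 receptor in CHO-derived membranes, 1 h incubation, filter-based scintillation counting. Primary screen in duplicate at 25 uM; actives followed up in concentration series; loss of signal versus DMSO.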

Experiment [16] has as its target Muscarinic acetylcholine receptor M2 (Homo sapiens) (UniProt P08172). The experiment can be described thus: NVS_GPCR_hM2: NovaScreen (NVS) G Protein-Coupled Receptor Assay for human Muscarinic, M2 Receptor (AID 2283273). The gist of the method: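 CHO-expressed human M2 receptor preparation, competitive displacement of a radioligand read by filter-based scintillation counting after 1 h. Single 25 uM duplicate screen, then concentration-response follow-up of actives; DMSO baseline.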

In experiment [17] the target is human Muscarinic, M4 Receptor, CHRM4 (gene 1132) (UniProt P08173). The experiment can be described thus: NVS_GPCR_hM4: NovaScreen (NVS) G Protein-Coupled Receptor Assay for human Muscarinic, M4 Receptor (AID 2283274). The procedure, abridged: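 Filter-based scintillation counting of radioligand bound to CHO-expressed human M4 preparations after 1 h; loss of signal fitted versus DMSO. Initial duplicate testing at 25 uM, concentration-response follow-up for actives.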

In experiment [18] the target is Neuropeptide Y receptor type 2 (Homo sapiens) (UniProt P49146). Put plainly: NVS_GPCR_hNPY2: NovaScreen (NVS) G Protein-Coupled Receptor Assay for human Neuropeptide Receptor Y2 (NPY2) (AID 2283277). The gist of the method:
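Chemicals were first tested in duplicate at 25 uM, then actives in singleton concentration series to 50 uM. Tracer binding to SK-N-MC-derived protein measured cell-free after 1 h via filter scintillation; signal loss relative to DMSO.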

The target of experiment [19] is human Opioid Receptor Delta 1 (Opiate D1), OPRD1 (gene 4985) (UniProt P41143). The experiment can be described thus: NVS_GPCR_hOpiate_D1: NovaScreen (NVS) G Protein-Coupled Receptor Assay for human Opioid Receptor Delta 1 (Opiate D1) (AID 2283280). The gist of the method:
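Membrane preparations from CHO cells bearing the human receptor were incubated 1 h with test chemical, and bound radioligand was counted after filtration. Actives from 25 uM duplicate screening were retested in concentration-response.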

D(1A) dopamine receptor (Homo sapiens), sequence (P21728 whole entry, looked up): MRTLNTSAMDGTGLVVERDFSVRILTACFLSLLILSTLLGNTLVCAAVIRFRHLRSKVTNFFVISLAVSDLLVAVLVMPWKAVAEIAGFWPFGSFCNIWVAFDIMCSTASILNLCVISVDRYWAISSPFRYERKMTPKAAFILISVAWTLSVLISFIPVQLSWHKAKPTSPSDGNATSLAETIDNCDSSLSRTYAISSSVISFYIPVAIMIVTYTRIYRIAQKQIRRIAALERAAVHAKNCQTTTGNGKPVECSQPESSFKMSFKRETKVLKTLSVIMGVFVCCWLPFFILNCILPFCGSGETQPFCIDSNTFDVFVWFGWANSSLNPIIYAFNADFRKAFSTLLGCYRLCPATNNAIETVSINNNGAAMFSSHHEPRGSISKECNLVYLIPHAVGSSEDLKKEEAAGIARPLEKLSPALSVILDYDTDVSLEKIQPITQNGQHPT
human Thromboxane A2 Receptor (TXA2), TBXA2R (gene 6915), sequence (P21731 whole entry, looked up): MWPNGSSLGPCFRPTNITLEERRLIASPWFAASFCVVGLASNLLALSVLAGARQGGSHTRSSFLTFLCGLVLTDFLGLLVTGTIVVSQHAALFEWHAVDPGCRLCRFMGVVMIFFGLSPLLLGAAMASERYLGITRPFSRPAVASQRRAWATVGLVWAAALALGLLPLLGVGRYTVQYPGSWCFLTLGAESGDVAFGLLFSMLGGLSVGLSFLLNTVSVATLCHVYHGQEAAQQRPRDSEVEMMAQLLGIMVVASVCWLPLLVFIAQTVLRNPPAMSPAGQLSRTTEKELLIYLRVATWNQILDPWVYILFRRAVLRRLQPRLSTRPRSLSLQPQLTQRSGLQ
human Dopamine Receptor D2 (DRD2), DRD2 (gene 1813), sequence (P14416 whole entry, looked up): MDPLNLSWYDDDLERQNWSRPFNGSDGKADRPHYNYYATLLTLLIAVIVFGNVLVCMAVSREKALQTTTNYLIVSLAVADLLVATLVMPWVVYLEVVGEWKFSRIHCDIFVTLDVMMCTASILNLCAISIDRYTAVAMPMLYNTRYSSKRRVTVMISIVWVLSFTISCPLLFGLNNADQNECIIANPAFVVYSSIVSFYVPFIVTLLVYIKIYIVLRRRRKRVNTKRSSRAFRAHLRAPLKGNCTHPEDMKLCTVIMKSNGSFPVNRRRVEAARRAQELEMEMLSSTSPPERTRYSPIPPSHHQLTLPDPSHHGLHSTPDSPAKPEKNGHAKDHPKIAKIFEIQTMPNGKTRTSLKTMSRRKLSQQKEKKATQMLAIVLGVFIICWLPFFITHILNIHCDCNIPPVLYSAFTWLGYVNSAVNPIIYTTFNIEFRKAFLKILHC
human Neurokinin, NK2 Receptor, TACR2 (gene 6865), sequence (P21452 whole entry, looked up): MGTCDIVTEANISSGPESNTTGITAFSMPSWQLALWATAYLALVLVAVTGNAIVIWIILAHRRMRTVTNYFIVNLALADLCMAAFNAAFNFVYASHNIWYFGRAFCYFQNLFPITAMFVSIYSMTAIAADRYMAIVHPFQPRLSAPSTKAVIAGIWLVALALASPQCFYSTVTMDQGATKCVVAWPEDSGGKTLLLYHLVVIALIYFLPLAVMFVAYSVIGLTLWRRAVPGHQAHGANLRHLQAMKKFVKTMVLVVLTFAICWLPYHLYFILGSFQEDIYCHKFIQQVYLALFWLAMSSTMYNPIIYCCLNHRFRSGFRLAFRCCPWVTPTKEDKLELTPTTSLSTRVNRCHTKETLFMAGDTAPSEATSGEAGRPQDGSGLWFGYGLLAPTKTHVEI
Muscarinic acetylcholine receptor M5 (Homo sapiens), sequence (P08912 whole entry, looked up): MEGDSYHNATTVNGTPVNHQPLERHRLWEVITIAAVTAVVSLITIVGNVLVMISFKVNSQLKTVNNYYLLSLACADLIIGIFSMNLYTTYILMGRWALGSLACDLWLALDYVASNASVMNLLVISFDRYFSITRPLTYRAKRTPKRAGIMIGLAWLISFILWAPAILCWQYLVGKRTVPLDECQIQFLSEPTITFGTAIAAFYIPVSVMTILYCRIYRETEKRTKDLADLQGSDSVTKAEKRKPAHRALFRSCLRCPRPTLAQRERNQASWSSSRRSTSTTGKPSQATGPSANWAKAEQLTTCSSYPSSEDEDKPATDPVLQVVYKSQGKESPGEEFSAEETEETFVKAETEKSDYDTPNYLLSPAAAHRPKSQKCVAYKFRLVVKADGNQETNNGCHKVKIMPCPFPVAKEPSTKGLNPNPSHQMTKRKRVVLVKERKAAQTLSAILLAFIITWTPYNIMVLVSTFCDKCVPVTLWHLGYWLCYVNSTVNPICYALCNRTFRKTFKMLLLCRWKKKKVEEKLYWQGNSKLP
human Purinergic Receptor P2Y, P2RY1 (gene 5028), sequence (P47900 whole entry, looked up): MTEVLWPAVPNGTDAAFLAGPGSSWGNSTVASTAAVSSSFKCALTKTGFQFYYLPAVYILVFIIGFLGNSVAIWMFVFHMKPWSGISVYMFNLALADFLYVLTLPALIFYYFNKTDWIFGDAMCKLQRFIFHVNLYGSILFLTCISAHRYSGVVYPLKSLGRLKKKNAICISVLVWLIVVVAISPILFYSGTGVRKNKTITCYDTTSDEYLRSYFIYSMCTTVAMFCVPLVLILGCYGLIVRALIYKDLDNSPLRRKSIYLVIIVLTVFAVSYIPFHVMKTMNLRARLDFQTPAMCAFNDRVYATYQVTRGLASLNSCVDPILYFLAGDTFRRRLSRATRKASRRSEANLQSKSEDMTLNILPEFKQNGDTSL
human Leukotriene B4 Receptor 1 (LTB4-BLT1), LTB4R (gene 1241), sequence (Q15722 whole entry, looked up): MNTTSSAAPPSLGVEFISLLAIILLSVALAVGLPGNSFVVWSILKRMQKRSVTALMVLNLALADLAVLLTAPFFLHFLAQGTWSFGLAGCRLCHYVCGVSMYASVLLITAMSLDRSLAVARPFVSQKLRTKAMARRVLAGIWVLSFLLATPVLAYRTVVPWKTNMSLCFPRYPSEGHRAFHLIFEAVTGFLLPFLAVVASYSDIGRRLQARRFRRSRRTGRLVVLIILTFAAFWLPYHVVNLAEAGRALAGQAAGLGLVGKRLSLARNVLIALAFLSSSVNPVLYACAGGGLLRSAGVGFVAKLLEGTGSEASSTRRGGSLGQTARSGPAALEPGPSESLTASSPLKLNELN
human Opioid Receptor Delta 1 (Opiate D1), OPRD1 (gene 4985), sequence (P41143 whole entry, looked up): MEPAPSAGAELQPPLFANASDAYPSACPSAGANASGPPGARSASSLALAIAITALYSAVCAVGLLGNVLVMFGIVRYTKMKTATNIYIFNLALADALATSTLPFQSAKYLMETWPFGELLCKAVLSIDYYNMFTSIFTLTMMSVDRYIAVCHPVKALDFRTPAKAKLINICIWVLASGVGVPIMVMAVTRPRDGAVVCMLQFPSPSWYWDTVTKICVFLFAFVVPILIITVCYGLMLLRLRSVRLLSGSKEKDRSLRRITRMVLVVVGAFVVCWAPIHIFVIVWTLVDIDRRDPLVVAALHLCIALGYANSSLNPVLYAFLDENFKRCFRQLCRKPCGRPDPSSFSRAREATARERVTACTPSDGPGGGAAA
human Neuropeptide Receptor Y1 (NPY1), NPY1R (gene 4886), sequence (P25929 whole entry, looked up): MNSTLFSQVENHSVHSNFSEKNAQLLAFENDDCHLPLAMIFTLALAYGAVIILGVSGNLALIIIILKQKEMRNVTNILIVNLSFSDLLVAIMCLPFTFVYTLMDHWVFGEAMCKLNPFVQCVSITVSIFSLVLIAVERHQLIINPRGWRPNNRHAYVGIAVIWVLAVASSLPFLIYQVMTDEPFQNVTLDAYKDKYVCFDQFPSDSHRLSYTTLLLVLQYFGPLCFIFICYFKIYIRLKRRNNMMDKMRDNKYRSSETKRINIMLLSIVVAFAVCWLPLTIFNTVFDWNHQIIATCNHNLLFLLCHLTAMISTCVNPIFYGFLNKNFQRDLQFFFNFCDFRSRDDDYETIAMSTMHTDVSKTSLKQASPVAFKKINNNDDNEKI
human Dopamine Receptor D4.4 (DRD4.4), DRD4 (gene 1815), sequence (P21917 whole entry, looked up): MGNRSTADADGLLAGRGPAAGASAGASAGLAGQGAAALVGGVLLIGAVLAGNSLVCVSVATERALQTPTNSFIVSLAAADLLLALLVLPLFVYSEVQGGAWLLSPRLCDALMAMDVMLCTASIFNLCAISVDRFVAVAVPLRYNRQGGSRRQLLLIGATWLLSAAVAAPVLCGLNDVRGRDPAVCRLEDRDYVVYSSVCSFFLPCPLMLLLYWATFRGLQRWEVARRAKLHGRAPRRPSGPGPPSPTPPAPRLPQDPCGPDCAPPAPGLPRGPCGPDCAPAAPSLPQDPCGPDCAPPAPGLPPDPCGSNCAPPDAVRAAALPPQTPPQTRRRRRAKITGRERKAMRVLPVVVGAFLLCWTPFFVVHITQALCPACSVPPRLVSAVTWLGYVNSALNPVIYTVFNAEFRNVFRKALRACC
human Neurotensin Receptor (NTS), NTSR1 (gene 4923), sequence (P30989 whole entry, looked up): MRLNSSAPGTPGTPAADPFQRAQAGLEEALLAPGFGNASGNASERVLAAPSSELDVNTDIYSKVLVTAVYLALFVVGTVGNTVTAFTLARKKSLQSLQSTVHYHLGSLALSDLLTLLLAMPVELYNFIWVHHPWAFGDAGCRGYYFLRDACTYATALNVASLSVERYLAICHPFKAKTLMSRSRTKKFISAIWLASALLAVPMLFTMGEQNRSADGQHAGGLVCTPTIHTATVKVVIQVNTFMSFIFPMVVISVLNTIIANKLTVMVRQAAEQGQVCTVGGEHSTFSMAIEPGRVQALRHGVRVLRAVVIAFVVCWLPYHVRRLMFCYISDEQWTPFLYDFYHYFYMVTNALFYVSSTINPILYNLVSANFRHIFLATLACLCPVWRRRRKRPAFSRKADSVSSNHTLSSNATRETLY
human Endothelin Receptor Type A (ETA), EDNRA (gene 1909), sequence (P25101 whole entry, looked up): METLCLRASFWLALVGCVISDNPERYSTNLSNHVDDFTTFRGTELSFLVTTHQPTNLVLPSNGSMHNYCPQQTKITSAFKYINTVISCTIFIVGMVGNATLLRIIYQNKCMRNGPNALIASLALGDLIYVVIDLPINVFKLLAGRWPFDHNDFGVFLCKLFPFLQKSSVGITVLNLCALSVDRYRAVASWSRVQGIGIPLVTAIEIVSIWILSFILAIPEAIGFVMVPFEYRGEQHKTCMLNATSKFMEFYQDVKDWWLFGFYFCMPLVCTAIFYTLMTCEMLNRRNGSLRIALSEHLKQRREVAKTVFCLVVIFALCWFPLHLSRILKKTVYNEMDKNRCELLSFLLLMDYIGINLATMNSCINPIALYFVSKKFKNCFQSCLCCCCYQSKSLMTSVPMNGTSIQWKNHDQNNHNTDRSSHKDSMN

Take `COP(=S)(OC)Oc1cc(Cl)c(Cl)cc1Cl`: the call in experiment [1] was inactive.
In general, AC50 refers to the midpoint of the concentration-response curve, whichever way the signal moves. As for `COP(=S)(OC)Oc1ccc(Sc2ccc(OP(=S)(OC)OC)cc2)cc1`, the call in experiment [1] and in experiment [2] was inactive. Also, in experiment [3], the concentration at half-maximal activity (AC50) was 25 µM (active).
In the case of `C(=NC1CCCCC1)=NC1CCCCC1`, the half-maximal activity concentration (AC50) in [3] was 2.87 µM (active).
On to `Oc1cccc2cccnc12`, for which the compound was classed as inactive in experiment [4] and in experiment [5]. For the same compound, in experiment [1], the AC50 was 4.96 µM (active).
Regarding `CCCCCCCCC(=O)NCc1ccc(O)c(OC)c1`, the outcome in experiment [3] was inactive.
For the compound `Nc1cccc2ccccc12`, the AC50 in experiment [6] is 37.8 µM (active); in experiment [1], 4.28 µM (active).
`COP(=S)(OC)Oc1ccc(S(=O)(=O)N(C)C)cc1`: the compound was classed as inactive in experiment [1].
In the case of `CCOC(=O)/C=C(C)/C=C/C[C@@H](C)CCCC(C)C`, in experiment [6], the half-maximal activity concentration (AC50) was 32.1 µM (active).
Take `O=C(Nc1ccc2[nH]ccc2c1)c1cc2cc(F)ccc2n1Cc1cccc(F)c1`: the compound was called inactive in experiment [7].
Turning to `COc1ccc(OC)c(C=O)c1`, in experiment [3], the compound was called inactive.
For `CCNc1nc(NC(C)(C)C)nc(SC)n1`, the compound was classed as inactive in experiment [3].
Consider `CC(=O)[O][Hg][c]1ccccc1`, for which the half-maximal activity concentration (AC50) in experiment [8] was 15.1 µM (active); in experiment [9] it was 0.794 µM (active); in experiment [10], 1.07 µM (active); in experiment [11] it was 428 nM (active); in experiment [12], 1.18 µM (active); in experiment [6], 0.104 µM (active). Moreover, the AC50 in [13] was 1.39 µM (active); in [14] it was 21 µM (active); in experiment [15], 0.562 µM (active); in [16], 0.909 µM (active); in experiment [17], 0.77 µM (active); in experiment [7], 0.591 µM (active). Besides, the AC50 in experiment [4] is 0.51 µM (active); in [18], 8.48 µM (active); in experiment [1], 0.52 µM (active); in experiment [19] it was 0.848 µM (active); in [2], 5.96 µM (active); in experiment [3], 5.62 µM (active).
As for `N#CCc1ccc(Cl)cc1`, the call in [3] was inactive.
As to `O=C(O)C(F)(F)C(F)(F)C(F)(F)C(F)(F)C(F)(F)C(F)(F)C(F)(F)C(F)(F)C(F)(F)C(F)(F)F`, the values for the AC50 in experiment [11], in [14] and in [19] were 11000 nM (active), 33.4 µM (active) and 10.7 µM (active), respectively. The result in experiment [6] and in experiment [3] was inactive.
In the case of `COc1cc(-c2ccc(N)c(OC)c2)ccc1N`, the half-maximal activity concentration (AC50) in experiment [9] is 16.7 µM (active); in experiment [11], 5.28 µM (active) and 9.98 µM (active).
